Assay outcomes (PubChem BioAssay)
RXFP1 antagonist: RXFP1 (human) relaxin receptor antagonism; Q9HBX9; activity change, negative = inhibition, % at 57.5 µM; actives 0.59% (n = 350,000); AID 1259400; HEK293-RXFP1, relaxin-stimulated cAMP HTRF, 30 min; hits give low values;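 active = activity change of -60% or lower, but not beyond a set lower limit; inconclusive = change between -60% and -40%, or beyond the set limit; inactive = change above -40%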; also: % is scaled to controls: 0 for no effect and ±100 for the full control effect
gsp agonist: gsp mutant agonism; gsp mutant cells, cAMP HTRF, 30 min; Potency, µM (series often up to 76.9 µM), without a hit: at the top dose activation (cAMP increase), most hits filed as activators; actives 0.13% (n = 340,000); AID 624287; active = well fitted activation curve with a large enough effect; inconclusive = small, poorly fitted or top-dose-only effect, or another doubt; inactive = no such curve, though single readings can be large or run the other way; cell line not stated here;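 also: phosphodiesterase inhibitor Ro 20-1724 added with compounds to block cAMP breakdown; potency is read from the fitted curve at half-maximal effect; nearly all actives have a fitted effect of over 60% in size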
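Cells in DMEM/10% FBS with G418 were pretreated with compounds in DMSO plus […] (300 uM stock) for 30 min at 37C. cAMP was measured by HTRF (cAMP-d2 plus anti-cAMP antibody-K) after 30 min at room temperature.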
Akt phos inh: Akt phosphorylation inhibition. Neuro2A IGF-stimulated pAkt S473 HTRF, 20 min; hits give low values. activity change, % for hits at 50 µM. actives 0.32% (n = 360,000). AID 651550; in the data active = activity change below about -80%; inconclusive = mostly about -51% to -80%; also: % is scaled to controls: 0 for no effect and ±100 for the full control effect
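Neuro2A cells (4,500/well, DMEM with 0.5% FBS) were treated with compound at a single 50 µM final concentration, stimulated with 6 nM IGF for 20 min at 37 °C, and lysed. Phospho-Akt Ser473 was read by HTRF as 665/615 ratio ×10^4.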
RXFP1 agonist: activates the human relaxin receptor RXFP1; HEK293T-RXFP1 cAMP TR-FRET, 30 min; response scale: percent of porcine relaxin response, buffer zero; actives 0.3% (n = 370,000); Potency, µM (doses to about 57.5 µM), for the others: top-dose activation, actives largely listed as activators; Q9HBX9; AID 2676; active = well fitted activation curve with a large enough effect; inconclusive = small, poorly fitted or top-dose-only effect; also: potency is read from the fitted curve at half-maximal effect; % is scaled to controls: 0 for no effect and ±100 for the full control effect; nearly all actives have a fitted effect of over 60% in size
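Agonist response is measured as cAMP accumulation in an RXFP1-transfected HEK293T line under PDE4 inhibition. Values are scaled between buffer-only and 29 nM porcine relaxin, and EC50s come from standard Hill equation fits.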
gsp antagonist: antagonizes gsp, the McCune-Albright syndrome mutation | gsp-mutant cells, cAMP HTRF, 30 min | Potency, µM (series often up to 76.9 µM), without a hit: top-dose activity change, negative = inhibition, actives largely listed as inhibitors | actives 0.4% (n = 340,000) | AID 624288; calls by dose curve; cell line not stated here;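 also: intracellular cAMP measured with PDE inhibitor Ro 20-1724 present during compound exposure; potency is read from the fitted curve at half-maximal effect; % is scaled to controls: 0 for no effect and ±100 for the full control effect; nearly all actives have a fitted effect of over 65% in size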
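Measurement of cellular cAMP by homogeneous time-resolved fluorescence following a 30 min compound exposure at 37C. The PDE inhibitor […] was present throughout; the assay buffer was DPBS with 0.05% BSA and 0.005% Tween 20.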
Numbers without * were called inactive; i = inactive; ? = inconclusive; · = not tested or not shown; [ ] = dose if it differs, or a comment. A selection: hits, their analogues and other compounds. The true share with any hit is near 1.3%.

SMILES | RXFP1 antagonist | gsp agonist | Akt phos inh | RXFP1 agonist | gsp antagonist
Cc1ccc(F)cc1NC(=O)c1sc2ncn(CC(=O)N3CCN(c4ccccn4)CC3)c(=O)c2c1C | 11.7 | ? | i | 15.8µM* | 0.7%
CCCn1c(NC(=O)c2ccc(Br)cc2)nc2ccccc21 | 16.4 | ? | -87.3%* | 2.2% | 3.7%
COc1ccccc1CNC(=O)c1cc(S(=O)(=O)N2CCCC2)cn1C | -4.6 | -7.8% | i | -0.1% | 0.7%
Cc1cc(NC(=O)c2ccc(NC(=O)CCS(=O)(=O)c3cccs3)cc2)ccc1Br | -16.0 | · | · | 7.6% | ·
Cc1ccc(SCc2nc(-c3ccc(C(=O)NCC(C)c4ccccc4)cc3)oc2C)cc1 (stereo not given) | · | · | · | -1.8% | ·
CCS(CC)=NS(=O)(=O)c1ccc(NC(C)=O)cc1 | -0.9 | -2.0% | -117.8%* | -0.3% | 4.7%
CCC(Cc1ccccc1)NC(=O)Cn1ncc2c3ccccc3n(Cc3ccccc3)c2c1=O (stereo not given) | 3.6 | · | · | 5.1% | ·
O=C(CN(Cc1ccccc1)S(=O)(=O)c1ccc(F)cc1)NCc1cccnc1 | -0.7 | 2.0% | i | -1.9% | -5.6%
CCCC(=O)NC(c1ccco1)c1cc(Cl)c2cccnc2c1O (stereo not given) | -66.5* | 11.0% | i | 0.4% | -5.0%
Cc1ccc(C)c(C(=O)OCC(=O)Nc2cccc(S(=O)(=O)N3CCCCC3)c2)c1 | -1.6 | 5.4% | i | -0.6% | 25.1µM*
NC(=O)CC(NC(=O)Cc1cccc2ccccc12)c1ccc(N2CCCCCCC2)c([N+](=O)[O-])c1 (stereo not given) | · | -5.3% | i | -0.7% | 50.1µM*
O=C(Nc1ccccc1C(=O)O)c1ccc(NC(=O)c2ccc(Br)o2)cc1 | -36.6 | 22.3% | i | -2.4% | 35.5µM*
COc1ccc(N2C(=O)CC(Sc3nnc(-c4ccccc4)o3)C2=O)cc1 (stereo not given) | -6.7 | 28.2µM* | · | 17.7% | 6.5%
O=C(Nc1cccc(Cl)c1)Nc1cccc(Cl)c1 | -21.1 | 15.7% | i | 1.1% | 35.5µM*
Cc1cccc(NC(=O)CSc2cn(CC(=O)N3CCCCCC3)c3ccccc23)c1 | -0.2 | · | · | 1.4% | ·
CCOc1ccccc1NC(=O)NCCn1c(=O)oc2ccc(C)cc21 | · | · | · | -5.5% | ·
O=S(=O)(c1ccc(Cl)s1)N1CCN(C/C=C/c2ccccc2)CC1 | -6.5 | 3.9% | i | 0.7% | -9.4%
Cc1ccc(C)c(N(C)C(=O)c2ccc3c(=O)n4c(nc3c2)CCCCC4)c1 | -102.1* | -1.5% | · | -3.1% | -5.5%
COC(=O)c1[nH]c(C)c(/C(O)=C2\C(=O)C(=O)N(CCN3CCOCC3)C2c2cccs2)c1C (stereo not given) | 4.3 | 17.3% | -96.2%* | 5.7% | 13.8%
COCCN1C(=O)C(=O)/C(=C(/O)c2cccc(S(=O)(=O)N(C)C)c2)C12C(=O)N(C)c1ccccc12 (stereo not given) | 12.1 | -38.0% | -107.8%* | 0.0% | -2.2%
Nc1cc(=O)[nH]c(SC/C=C/c2ccccc2)n1 | -0.7 | -21.4% | i | 0.3% | -7.3%
COC(=O)c1ccc(NC(=O)C2CC(=O)N(c3ccc(C)cc3)C2)cc1 (stereo not given) | 8.9 | -10.2% | i | 0.1% | 17.5%
O=C(CN1CCSCC1)N/N=C/c1ccccc1F | -7.5 | -20.9% | -98.1%* | 0.1% | 7.5%
CCC(=O)N1N=C(c2ccc(NS(=O)(=O)c3ccccc3)cc2)CC1c1ccco1 (stereo not given) | -12.4 | 5.1% | i | · | 31.6µM*
CCN(CC)C(=O)CSc1nc(N)c(C#N)c(-c2cccs2)c1C#N | 14.6 | 5.7% | i | ? | 7.1%
Cc1ccc(CN2CCCn3nc(C(=O)NCc4ccc(OC(C)C)cc4)cc3C2=O)cc1 | -3.5 | · | · | 2.0% | ·
Cc1[nH]n(-c2ncc(-c3ccc(Cl)cc3)s2)c(=O)c1C(c1ccc(Cl)cc1)C(C#N)C#N (stereo not given) | -87.8* | -6.4%[15.4 µM] | i | 0.7% | -7.3%
O=[N+]([O-])c1c(Nc2ccc(O)cc2)cc(Cl)c2nonc12 | ? | -25.0% | i | 5.6% | 7.94µM*
Cc1cccc(OCC(=O)N(Cc2ccco2)c2c(N)n(Cc3ccccc3)c(=O)[nH]c2=O)c1 | -5.8 | -30.6% | i | -0.9% | 50.1µM*
